Source: PubChem BioAssay (EPA / NIEHS)
Calls of active or inactive are those of the source. The calls were made as follows: active = hit-call score of the fitted dose curve at least 0.9, where 1 is the maximum; inactive = score below 0.9.

How the values were obtained:
[1] = ATG_CRE_CIS: Attagene CIS-FACTORIAL HepG2 Assay for human cAMP Responsive Element (CRE) binding protein 3 (AID 2282926); conditions: HepG2 CRE cis-reporter, Attagene multiplexed mRNA; actives raise or lower the signal
Outline: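 Transfected HepG2 were treated for 24 hours, then RNA was extracted and reporter cDNA amplified with sequence-specific primers. Labelled fragments were separated by capillary electrophoresis, and the CRE signal was fitted bidirectionally with DMSO as baseline.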

[2] = target: CCAAT/enhancer-binding protein beta (Homo sapiens) (UniProt P17676); assay: ATG_C_EBP_CIS: Attagene CIS-FACTORIAL HepG2 Assay for human CCAAT/Enhancer Binding Protein (C/EBP) beta (AID 2282927); conditions: HepG2 Attagene cis-factorial transcription factor reporter; actives raise or lower the signal
Sequence of CCAAT/enhancer-binding protein beta (Homo sapiens) (P17676 whole entry, looked up): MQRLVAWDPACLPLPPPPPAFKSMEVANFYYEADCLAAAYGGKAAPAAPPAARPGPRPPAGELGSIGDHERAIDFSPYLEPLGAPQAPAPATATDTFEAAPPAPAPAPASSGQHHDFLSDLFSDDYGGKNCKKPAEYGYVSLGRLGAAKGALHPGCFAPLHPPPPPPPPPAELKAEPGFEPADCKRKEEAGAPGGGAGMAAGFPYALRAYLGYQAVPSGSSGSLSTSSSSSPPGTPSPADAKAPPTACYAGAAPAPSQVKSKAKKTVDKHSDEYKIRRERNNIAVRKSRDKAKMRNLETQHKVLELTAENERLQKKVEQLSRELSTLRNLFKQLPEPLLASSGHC
Outline: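 Transiently transfected HepG2 (MRTU library, endogenous TF-driven promoters); 24 h dosing; total RNA → oligo(dT) RT → PCR → 6-FAM primer extension → HpaI digest → CE; fit bidirectionally vs DMSO.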

[3] = ATG_CMV_CIS: Attagene CIS-FACTORIAL HepG2 Assay for human CMV (Internal Marker) (AID 2282928); conditions: HepG2 CMV promoter reporter, transcription factor profiling; actives raise or lower the signal;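 also: endpoint acts as a background internal control marker rather than a target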
Outline: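 Cell system: HepG2, transiently transfected multiple reporter units under cis promoters. Exposure: 24 h. Detection: RT-PCR, FAM labeling, HpaI digestion, capillary electrophoresis. Analysis: bidirectional, DMSO baseline.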

[4] = target: Aryl hydrocarbon receptor (Homo sapiens) (UniProt P35869); assay: ATG_Ahr_CIS: Attagene CIS-FACTORIAL HepG2 Assay for human Aryl Hydrocarbon Receptor (Ahr) (AID 2282930); conditions: HepG2 AhR cis-factorial reporter transcription; actives raise or lower the signal
Sequence of Aryl hydrocarbon receptor (Homo sapiens) (P35869 whole entry, looked up): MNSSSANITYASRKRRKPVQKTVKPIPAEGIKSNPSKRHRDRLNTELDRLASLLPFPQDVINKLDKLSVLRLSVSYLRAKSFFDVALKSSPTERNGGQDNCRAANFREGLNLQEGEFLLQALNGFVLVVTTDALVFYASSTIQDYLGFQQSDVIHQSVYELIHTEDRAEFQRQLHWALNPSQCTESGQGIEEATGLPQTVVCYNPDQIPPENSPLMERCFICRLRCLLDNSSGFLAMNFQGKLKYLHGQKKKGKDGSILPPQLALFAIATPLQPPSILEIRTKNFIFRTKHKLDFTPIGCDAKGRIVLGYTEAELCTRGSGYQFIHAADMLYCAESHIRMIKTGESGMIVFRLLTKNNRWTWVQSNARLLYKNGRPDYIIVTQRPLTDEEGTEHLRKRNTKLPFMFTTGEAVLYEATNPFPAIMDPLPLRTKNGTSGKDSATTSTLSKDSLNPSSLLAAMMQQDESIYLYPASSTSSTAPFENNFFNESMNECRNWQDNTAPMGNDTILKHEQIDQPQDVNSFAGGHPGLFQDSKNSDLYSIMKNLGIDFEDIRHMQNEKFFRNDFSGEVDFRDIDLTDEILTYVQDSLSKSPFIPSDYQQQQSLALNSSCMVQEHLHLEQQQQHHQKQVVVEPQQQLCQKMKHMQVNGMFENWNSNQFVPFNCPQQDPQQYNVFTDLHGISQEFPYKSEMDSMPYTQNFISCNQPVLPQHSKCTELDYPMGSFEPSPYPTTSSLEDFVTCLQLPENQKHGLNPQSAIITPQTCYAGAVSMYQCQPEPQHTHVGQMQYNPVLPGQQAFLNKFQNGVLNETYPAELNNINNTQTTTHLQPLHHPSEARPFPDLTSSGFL
Outline: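 Read-out: reporter mRNA quantified by RT-PCR with fluorescent primer extension and capillary electrophoresis. Human HepG2 liver cells carried transfected cis-promoter reporter units and were exposed to chemical for 24 h; gain or loss fitted relative to DMSO.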

[5] = ATG_AP_1_CIS: Attagene CIS-FACTORIAL HepG2 Assay for human Activator Protein 1 (AP-1) (AID 2282931); conditions: HepG2 Attagene cis-factorial AP-1 reporter mRNA; actives raise or lower the signal
Outline: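 HepG2 cells transiently transfected with cis-element-driven multiplex reporter units; 24 h compound exposure. Reporter mRNA quantified by RT-PCR, FAM-labelled fragments resolved by capillary electrophoresis; bidirectional fit versus DMSO baseline.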

[6] = ATG_AP_2_CIS: Attagene CIS-FACTORIAL HepG2 Assay for human Activator Protein 2 (AP-2) (AID 2282932); conditions: HepG2 AP-2 cis-reporter, Attagene transcription factor profiling; actives raise or lower the signal
Outline: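 Multiplexed mRNA reporter assay in HepG2: cis-regulated units report endogenous factor activity after 24 h treatment. Fluorescence from capillary electrophoresis of RT-PCR products gives the signal, with DMSO as baseline.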

[7] = ATG_BRE_CIS: Attagene CIS-FACTORIAL HepG2 Assay for human Bone Morphogenetic Protein (BMP) Response Element (BRE) (AID 2282933); conditions: HepG2 BMP response element reporter, Attagene transcription factor profiling; actives raise or lower the signal
Outline: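 Transient MRTU transfection of human HepG2 liver cells; 24 h compound treatment; total RNA isolated, reverse-transcribed, PCR-amplified, 6-FAM labelled, HpaI-cut, capillary electrophoresis. DMSO = negative control/baseline, bidirectional fit.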

[8] = target: Transcription factor E2F1 (Homo sapiens) (UniProt Q01094); assay: ATG_E2F_CIS: Attagene CIS-FACTORIAL HepG2 Assay for human E2F Transcription Factor 1 (AID 2282935); conditions: HepG2 Attagene cis-reporter, E2F reporter RNA transcripts; actives raise or lower the signal
Sequence of Transcription factor E2F1 (Homo sapiens) (Q01094 whole entry, looked up): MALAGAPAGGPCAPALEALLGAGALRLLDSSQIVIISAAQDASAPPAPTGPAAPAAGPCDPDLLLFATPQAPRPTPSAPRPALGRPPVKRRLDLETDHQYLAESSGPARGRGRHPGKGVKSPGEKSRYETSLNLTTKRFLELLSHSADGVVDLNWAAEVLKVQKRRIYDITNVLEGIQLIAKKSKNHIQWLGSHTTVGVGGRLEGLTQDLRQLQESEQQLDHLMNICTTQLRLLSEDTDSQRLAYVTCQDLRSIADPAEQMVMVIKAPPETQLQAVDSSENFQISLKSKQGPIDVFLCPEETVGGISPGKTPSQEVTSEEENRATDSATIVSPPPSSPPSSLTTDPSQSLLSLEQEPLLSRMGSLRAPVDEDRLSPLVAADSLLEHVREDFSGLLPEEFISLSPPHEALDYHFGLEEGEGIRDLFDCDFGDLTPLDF
Outline: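 Measures reporter transcript levels via RT-PCR with capillary electrophoresis detection in HepG2 cells harboring cis-regulated reporter units; 24 h post-dose; bidirectional curve fitting with DMSO as baseline.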

[9] = ATG_E_Box_CIS: Attagene CIS-FACTORIAL HepG2 Assay for human Enhancer Box (E-box) (AID 2282936); conditions: HepG2 E-box cis-reporter transcription, actives raise or lower the signal
Outline: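 First, HepG2 cells receive multiple cis-regulated reporter constructs by transient transfection. Next, chemicals are applied for 24 h. Finally, reporter mRNA is quantified via RT-PCR and capillary electrophoresis, with DMSO as baseline.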

[10] = ATG_M_61_CIS: Attagene CIS-FACTORIAL HepG2 Assay for M61 Transcription Factor (Internal Marker) (AID 2282937); conditions: HepG2 Attagene CIS-FACTORIAL M61 internal marker reporter; actives raise or lower the signal
Outline: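 HepG2 cells transiently transfected with cis-element-driven multiple reporter transcription units, dosed for 24 h. Reporter mRNA measured by RT-PCR, 6-FAM primer-extension labelling, HpaI digestion and capillary electrophoresis; bidirectional fit versus DMSO baseline.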

[11] = ATG_EGR_CIS: Attagene CIS-FACTORIAL HepG2 Assay for human Early Growth Response 1 (EGR1) (AID 2282938); conditions: HepG2 Attagene CIS-FACTORIAL EGR reporter mRNA; actives raise or lower the signal
Outline: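 HepG2 cells transiently transfected with cis-promoter-driven multiplexed reporter transcription units; reporter mRNA measured 24 h after compound dosing by RT-PCR, 6-FAM primer extension, HpaI digestion and capillary electrophoresis. Bidirectional fit versus DMSO baseline.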

[12] = ATG_M_19_CIS: Attagene CIS-FACTORIAL HepG2 Assay for M19 Transcription Factor (Internal Marker) (AID 2282939); conditions: HepG2 Attagene CIS-FACTORIAL M19 internal marker reporter; actives raise or lower the signal
Outline: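 Transfect HepG2 with MRTU reporter library → dose chemical, 24 h → isolate total RNA, reverse-transcribe with oligo(dT) → PCR, 6-FAM label, HpaI cut (2 h, 37 C) → capillary electrophoresis. Bidirectional fit vs DMSO.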

[13] = ATG_Ets_CIS: Attagene CIS-FACTORIAL HepG2 Assay for human Erythroblast Transformation Specific (ETS) (AID 2282941); conditions: HepG2 ETS cis-reporter transcription, actives raise or lower the signal
Outline: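 After transient cis-reporter transfection, HepG2 cells receive test chemical for 24 h. Reporter mRNA levels, measured by RT-PCR and capillary electrophoresis fluorescence, are analysed bidirectionally relative to the DMSO baseline.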

[14] = target: Hepatocyte nuclear factor 3-beta (Homo sapiens) (UniProt Q9Y261); assay: ATG_FoxA2_CIS: Attagene CIS-FACTORIAL HepG2 Assay for human Forkhead box A2 (FOXA2) (AID 2282942); conditions: HepG2 cis-reporter transcription factor activity, 24 h; actives raise or lower the signal
Sequence of Hepatocyte nuclear factor 3-beta (Homo sapiens) (Q9Y261 whole entry, looked up): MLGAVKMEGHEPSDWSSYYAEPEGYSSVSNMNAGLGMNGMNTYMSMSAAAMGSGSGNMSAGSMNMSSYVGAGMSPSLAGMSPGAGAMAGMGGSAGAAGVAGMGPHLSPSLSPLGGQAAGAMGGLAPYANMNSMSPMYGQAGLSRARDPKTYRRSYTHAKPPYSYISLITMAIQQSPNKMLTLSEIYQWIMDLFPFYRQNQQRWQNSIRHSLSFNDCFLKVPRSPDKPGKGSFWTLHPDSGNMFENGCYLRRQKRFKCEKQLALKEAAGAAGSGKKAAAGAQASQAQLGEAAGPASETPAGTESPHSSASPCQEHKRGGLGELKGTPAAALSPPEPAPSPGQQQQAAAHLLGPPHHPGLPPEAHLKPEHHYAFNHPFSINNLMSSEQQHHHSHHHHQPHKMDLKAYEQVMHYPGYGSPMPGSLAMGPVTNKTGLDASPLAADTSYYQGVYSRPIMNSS
Outline: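 HepG2 cells transiently transfected with multiple cis-regulated reporter transcription units, dosed for 24 h. Reporter mRNA measured by RT-PCR, 6-FAM labelling, HpaI digestion and capillary electrophoresis; bidirectional fitting against DMSO baseline.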

[15] = ATG_FoxO_CIS: Attagene CIS-FACTORIAL HepG2 Assay for human Forkhead box O (FoxO) (AID 2282943); conditions: HepG2 Attagene cis-reporter, FoxO element, mRNA; actives raise or lower the signal
Outline: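 Read-out: fluorescence of 6-FAM-labelled reporter cDNA fragments resolved by capillary electrophoresis. Transiently transfected HepG2 cells were dosed for 24 h; activity fitted in both directions relative to DMSO controls.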

[16] = ATG_GATA_CIS: Attagene CIS-FACTORIAL HepG2 Assay for human GATA Binding Protein (AID 2282944); conditions: HepG2 GATA cis-element reporter, Attagene multiplex mRNA; actives raise or lower the signal
Outline: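 Transient MRTU transfection, HepG2, 24 h compound exposure. Total RNA → oligo(dT) RT → PCR → 6-FAM primer extension → HpaI cut → CE. Bidirectional fit vs DMSO.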

[17] = ATG_GLI_CIS: Attagene CIS-FACTORIAL HepG2 Assay for human Zinc Finger Protein GLI1 (AID 2282945); conditions: HepG2, Attagene cis-factorial reporter mRNA, GLI element; actives raise or lower the signal
Outline: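 Transiently transfected HepG2 cells report endogenous transcription factor activity via cis-element-driven reporter units. After 24 h compound exposure, reporter mRNA was measured by RT-PCR with capillary electrophoresis; bidirectional fitting against DMSO baseline.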

[18] = ATG_ERE_CIS: Attagene CIS-FACTORIAL HepG2 Assay for Estrogen Response Element (ERE) (AID 2282940); conditions: HepG2 ERE cis-reporter, Attagene RNA transcript; actives raise or lower the signal
Outline: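 Transient MRTU transfection of human HepG2; cis-element promoters; 24 h dosing; total RNA → RT (oligo dT) → PCR → 6-FAM primer extension → HpaI digest → CE fluorescence. Bidirectional fit, DMSO baseline.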

[19] = target: Retinoic acid receptor alpha (Homo sapiens) (UniProt P10276); assay: ATG_DR5_RAR_CIS: Attagene CIS-FACTORIAL HepG2 Assay for human Retinoic Acid Receptor Alpha (RARE), DR5 submotif (AID 2282934); conditions: HepG2 Attagene cis-factorial RARE DR5 reporter, mRNA; actives raise or lower the signal
Sequence of Retinoic acid receptor alpha (Homo sapiens) (P10276 whole entry, looked up): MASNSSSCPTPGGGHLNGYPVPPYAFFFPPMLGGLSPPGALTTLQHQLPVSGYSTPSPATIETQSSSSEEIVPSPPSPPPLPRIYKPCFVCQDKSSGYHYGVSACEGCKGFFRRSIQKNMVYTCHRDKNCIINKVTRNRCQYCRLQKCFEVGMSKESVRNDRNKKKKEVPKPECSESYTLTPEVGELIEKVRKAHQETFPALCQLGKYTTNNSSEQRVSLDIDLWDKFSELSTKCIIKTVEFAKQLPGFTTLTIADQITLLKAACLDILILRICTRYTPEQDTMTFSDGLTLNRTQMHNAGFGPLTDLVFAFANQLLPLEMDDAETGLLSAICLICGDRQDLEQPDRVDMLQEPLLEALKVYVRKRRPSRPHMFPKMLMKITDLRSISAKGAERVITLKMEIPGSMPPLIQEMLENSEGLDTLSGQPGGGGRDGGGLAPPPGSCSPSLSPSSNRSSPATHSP
Outline: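 Read-out: DR5-driven reporter transcript measured by RT-PCR, 6-FAM primer extension, HpaI digest and capillary electrophoresis. Human HepG2 liver cells carry transiently transfected cis-element reporter constructs; dosing lasts 24 h. Gain or loss of signal fitted against DMSO baseline.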

[20] = ATG_DR4_LXR_CIS: Attagene CIS-FACTORIAL HepG2 Assay for human Liver X Receptor (LXR), DR4 submotif (AID 2282929); conditions: HepG2 Attagene DR4 cis-reporter, mRNA transcription; actives raise or lower the signal
Outline: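 HepG2 cells transiently transfected with cis-promoter-driven multiplexed reporter units (DR4 element) were dosed for 24 h. Reporter mRNA was quantified by RT-PCR, fluorescent primer extension, HpaI digestion and capillary electrophoresis; bidirectional fitting versus DMSO baseline.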

Measured: AC50

CC(C=O)Cc1ccc(C(C)C)cc1 (centres undefined)
inactive: [1] | [2] | [3] | [4] | [5] | [6] | [7] | [8] | [9] | [10] | [11] | [12] | [13] | [14] | [15] | [16] | [17]

CCCC(=O)c1cc(O)c(O)cc1O
inactive: [1] | [2] | [3] | [4] | [5] | [6] | [7] | [8] | [10] | [11] | [12] | [14] | [17]

Cc1cc(C2(c3cc(C)c(O)cc3C)OS(=O)(=O)c3ccccc32)c(C)cc1O
active: [4] 44.5 µM | [18] 2.74 µM
inactive: [1] | [2] | [3] | [5] | [6] | [7] | [8] | [9] | [10] | [11] | [13] | [14] | [16] | [17]

CC(C)(CO)[N+](=O)[O-]
inactive: [1] | [2] | [3] | [4] | [6] | [7] | [8] | [10] | [11] | [12] | [13] | [14] | [15] | [16] | [17]

COc1ccc(OC)c(OC)c1
inactive: [1] | [2] | [3] | [4] | [6] | [7] | [8] | [10] | [11] | [12] | [13] | [14] | [15] | [16] | [17]

C[C@H]1C[C@H]2[C@@H]3CCC4=CC(=O)C=C[C@]4(C)[C@@]3(F)[C@@H](O)C[C@]2(C)[C@@]1(O)C(=O)COP(=O)(O)O
inactive: [1] | [2] | [3] | [4] | [5] | [6] | [7] | [8] | [9] | [10] | [11] | [12] | [18] | [13] | [14] | [15] | [16] | [17]

NCCCCCCN
inactive: [1] | [2] | [3] | [4] | [5] | [6] | [7] | [19] | [8] | [9] | [10] | [14] | [15] | [16] | [17]

CCC(C)(O)CCC=C(C)C (centres undefined)
inactive: [1] | [2] | [3] | [4] | [6] | [7] | [8] | [9] | [10] | [11] | [12] | [18] | [13] | [14] | [15] | [16] | [17]

Nc1cccc(S(=O)(=O)c2cccc(N)c2)c1
inactive: [1] | [2] | [3] | [20] | [6] | [7] | [8] | [9] | [10] | [11] | [12] | [13] | [14] | [15] | [16] | [17]

CC[Si](OC(C)=O)(OC(C)=O)OC(C)=O
inactive: [1] | [2] | [3] | [4] | [5] | [6] | [7] | [8] | [9] | [10] | [11] | [12] | [18] | [13] | [14] | [15] | [16] | [17]

CCCC(=O)C(C)=O
inactive: [1] | [2] | [3] | [4] | [5] | [6] | [7] | [8] | [9] | [10] | [11] | [12] | [18] | [13] | [14] | [15] | [16] | [17]

CC1CCC(C(C)(C)O)CC1 (centres undefined)
inactive: [1] | [2] | [3] | [20] | [6] | [7] | [8] | [9] | [10] | [11] | [12] | [13] | [14] | [15] | [17]

O=[N+]([O-])c1cc(C(F)(F)F)ccc1Cl
inactive: [1] | [2] | [3] | [20] | [5] | [6] | [7] | [8] | [9] | [10] | [11] | [12] | [13] | [14] | [16] | [17]
